LASV entry inh = qHTS for Inhibitors of binding or entry into cells for Lassa Virus; Lassa virus pseudotype entry inhibition, cell reporter; AID 540256, 2011; Potency, µM (doses to about 37.9 µM), usual class: inhibitors; 300,000 compounds, 1.2% hits; calls by dose curve; tested in HEK293 cells; note: nearly all actives have a fitted effect of over 50% in size
Shiga toxin inh = A qHTS for Small Molecule Inhibitors of Shiga Toxin; Vero cells, Shiga toxin protein synthesis inhibition reporter; inhibition, % at 38.7 µM; 290,000 compounds, 9.2% hits; AID 2315, 2010; in the data active = inhibition mostly above about 28%, no sharp cut-off; inactive = mostly below about 43%
Cycloheximide cs = Cycloheximide Counterscreen for Small Molecule Inhibitors of Shiga Toxin; cell reporter, cycloheximide protein synthesis inhibition counterscreen; max response, %; 300,000 compounds, 12% hits; in the data active = max response mostly above about 13%, no sharp cut-off; inactive = mostly below about 14%; note: read at 38.3 µM for the half of the compounds with a filed dose
MARV entry inh = qHTS for inhibitors of binding or entry into cells for Marburg Virus; Potency, µM (highest dose often 37.8 µM), most hits filed as inhibitors; 300,000 compounds, 1.8% hits; AID 540276, 2011; Marburg virus pseudotyped entry inhibition, cell reporter; calls by dose curve; tested in HEK293 cells
Pf growth 48h = Primary qHTS for delayed death inhibitors of the malarial parasite plastid, 48 hour incubation. 310,000 compounds, 5.9% hits. P. falciparum luciferase growth in erythrocytes, 48 h. Potency, µM (top dose mostly 28.7 µM), actives largely listed as inhibitors
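Read-out is firefly luciferase luminescence from an integrated reporter in P. falciparum, so falling signal marks reduced parasite growth. Infected erythrocytes were at 2% hematocrit and 0.1% parasitemia (final) in Albumax-supplemented RPMI 1640.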
Pf growth 96h = Primary qHTS for delayed death inhibitors of the malarial parasite plastid, 96 hour incubation; P. falciparum luciferase reporter growth, 96 h; Potency, µM (highest dose often 28.7 µM), most hits filed as inhibitors; 320,000 compounds, 6.9% hits; AID 504834, 2011
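Two-generation exposure (96 h) targets delayed-death phenotype. Reporter parasites carrying integrated firefly luciferase, in red cells at 2% hematocrit and 0.05% parasitemia final, kept at 37 C, 5% CO2; luminescence loss indicates inhibition.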
Of the large screens only hits and unclear results are named; the others gave an inactive call. Compounds with a hit are over-represented: about 19% of the library has one in this group of screens. Unless noted, calls come from the whole dose curve; as a rule, active = well fitted inhibition curve with a large enough effect; inconclusive = small, poorly fitted or top-dose-only effect, or another doubt; inactive = no such curve, though single readings can be large or run the other way.

O=C(Cn1cnc2c(nc3n2CCCCC3)c1=O)Nc1cccc(C(F)(F)F)c1	LASV entry inh inconclusive, Pf growth 96h inconclusive (no result: MARV entry inh)
COc1ccc2cc(C(=O)N/N=C/c3sc4ccccc4c3O)ccc2c1	LASV entry inh inconclusive, Shiga toxin inh 111, Cycloheximide cs 52, MARV entry inh inconclusive, Pf growth 48h inconclusive
Cc1ccc(NC2Sc3ccccc3NC2=O)cc1Cl (configuration not stated)	Cycloheximide cs 13 (no result: LASV entry inh, MARV entry inh)
CSCCNCc1c(C(=O)N2CCOCC2)nc2c(C)cccn12	Pf growth 96h inconclusive
O=C(CCNC(=O)c1ccccc1)NNC(=O)COc1ccccc1Cl	none (no result: Shiga toxin inh, Cycloheximide cs, Pf growth 48h, Pf growth 96h)
CC(C)CNC(=O)c1c(N)n(Cc2ccco2)c2nc3ccccc3nc12	MARV entry inh inconclusive, Pf growth 48h inconclusive (no result: Pf growth 96h)
COc1ccc(Nc2nc(N3CCCC3)nc(N3CCCC3)n2)c(OC)c1	MARV entry inh 2.06µM (no result: Pf growth 48h)
CCCC(CCC)C(=O)NNc1cc(=O)c2c(=O)n(C)c(=O)n(C)c2[nH]1	none
Cn1cc(/C=C2\SC(=O)N(c3ccc(O)cc3)C2=O)c2ccccc21	Shiga toxin inh 91, Cycloheximide cs 45, Pf growth 48h inconclusive, Pf growth 96h inconclusive (no result: LASV entry inh, MARV entry inh)
COc1ccc(CCNC(=O)c2cnn3cccnc23)cc1OC	none (no result: Pf growth 96h)
COCC(=O)N1CCCC(N(C)CCc2ccc(OC)c(OC)c2)C1 (configuration not stated)	Cycloheximide cs 18 (no result: LASV entry inh, Shiga toxin inh, MARV entry inh)
O=C(c1cccc(F)c1)N1CCN(C(=O)C2CC2)CC1	Pf growth 96h 0.33µM
Cc1cc(C)nc(NC(=O)Nc2ccc3c(c2)OCO3)c1	Shiga toxin inh 65, Cycloheximide cs 47 (no result: LASV entry inh, MARV entry inh)
CCN(CC)C(=O)c1ccccc1NS(=O)(=O)c1cccs1	MARV entry inh inconclusive
CC(=O)Nc1ccc(SCC(=O)O)cc1	MARV entry inh inconclusive
CC(c1ccccc1)n1cc(C(=O)NCc2cccnc2)nn1 (configuration not stated)	none (no result: Pf growth 48h)
Cc1ccc(-n2c(=O)[nH]c3c(C(N)=O)nc(CC(C)C)nc32)cc1	Pf growth 48h inconclusive, Pf growth 96h 1.7µM
CCCCNC(=O)C1CC(c2cccc(F)c2)=NO1 (configuration not stated)	Shiga toxin inh 58, Cycloheximide cs 33 (no result: LASV entry inh, MARV entry inh)
O=C(N/N=C/c1cccc(F)c1)c1c(O)c2ccccc2[nH]c1=O	none
CC(/C=N/N1CCN(c2ccccc2)CC1)=C\c1ccccc1	none
O=C(Cn1ncc2c3ccccc3n(Cc3ccc(F)cc3)c2c1=O)N1CCN(c2ncccn2)CC1	LASV entry inh inconclusive, MARV entry inh inconclusive, Pf growth 48h 9.3µM
COc1ccccc1CCNC(=O)C1(C)CC1(Cl)Cl (configuration not stated)	Cycloheximide cs 14.5, MARV entry inh inconclusive
CC(C)(C)C(=O)/C=c1\[nH]c(=O)/c(=C\c2ccc(F)cc2)s1	Cycloheximide cs 11, Pf growth 48h inconclusive (no result: Pf growth 96h)
COc1ccc(-c2cc(C(=O)Nc3cc(C)ccc3O)no2)cc1OC	MARV entry inh inconclusive (no result: Shiga toxin inh, Cycloheximide cs, Pf growth 48h, Pf growth 96h)
CCc1ccc(NC(=O)c2noc3c2CCC3)cc1	LASV entry inh inconclusive, Cycloheximide cs 25, Pf growth 96h inconclusive (no result: Pf growth 48h)
Cc1ccc(C)n1-n1cnc2sc(-c3ccccc3)cc2c1=O	Cycloheximide cs 14, Pf growth 48h inconclusive
Cc1ccc(NC(=O)CCC(=O)N/N=C/c2ccccc2O)cc1	none (no result: LASV entry inh, MARV entry inh)
O=C(Nc1ccccc1F)c1ccc(-c2cccc([N+](=O)[O-])c2)o1	Shiga toxin inh 63.4, Cycloheximide cs 22.1, Pf growth 96h inconclusive (no result: LASV entry inh, MARV entry inh)
CCO[C@@H]1OC(C(=O)N2CCN(Cc3ccccc3)CC2)=C[C@H](c2coc3ccccc3c2=O)[C@H]1CCCO	Pf growth 48h inconclusive, Pf growth 96h 5.2µM (no result: LASV entry inh, MARV entry inh)
Cc1cc(Nc2ccccc2)n2nc(C)c(-c3ccccc3)c2n1	Pf growth 48h inconclusive (no result: LASV entry inh, MARV entry inh)
O=S(=O)(c1ccc(Cl)s1)N1CCCc2cccc(O)c21	Shiga toxin inh 83.9, Cycloheximide cs 49.5 (no result: Pf growth 48h)
CSc1cccc(NC(=O)C2CCCN2S(=O)(=O)c2ccc(Br)s2)c1 (configuration not stated)	Pf growth 96h 10µM (no result: Pf growth 48h)
Cc1nn2c(=O)cc(CSCC(=O)Nc3ccccc3Cl)nc2s1	Pf growth 96h 12µM (no result: LASV entry inh, MARV entry inh)
CNC(=S)N(CCc1cccc(C)c1)Cc1cc2cc(OC)c(OC)cc2[nH]c1=O	MARV entry inh inconclusive
COc1ccc(OCC(=O)Nc2ccc(C)c(S(=O)(=O)N(C)C)c2)cc1	LASV entry inh inconclusive
Cc1c2cnn(CC(=O)N3CCC4(CC3)OCCO4)c(=O)c2c(C)n1Cc1ccccc1Cl	Cycloheximide cs 14
CCN(CC)C(=O)c1ccc(NC(=O)COc2ccccc2F)cc1	LASV entry inh inconclusive, Shiga toxin inh 76, Cycloheximide cs 22, MARV entry inh inconclusive
O=c1[nH]ncc2c3ccccc3n(Cc3cccc(Cl)c3)c12	Pf growth 48h inconclusive (no result: LASV entry inh)
COc1cccc(N2CCN(S(=O)(=O)c3ccc(-c4coc(C)n4)cc3)CC2)c1	none (no result: LASV entry inh, MARV entry inh)
CCC(=O)Nc1c2c(nn1-c1ccc(OC)cc1)CS(=O)C2 (configuration not stated)	Pf growth 96h inconclusive (no result: LASV entry inh, MARV entry inh, Pf growth 48h)
CCc1ccc(NS(=O)(=O)c2ccc3[nH]cc(C(=O)N4CCc5ccccc54)c(=O)c3c2)cc1	Shiga toxin inh 25, Cycloheximide cs 35, MARV entry inh inconclusive, Pf growth 96h inconclusive
COc1ccc(CC2(CO)COc3ccccc3C2=O)cc1 (configuration not stated)	MARV entry inh inconclusive (no result: Shiga toxin inh, Cycloheximide cs, Pf growth 48h, Pf growth 96h)
CC(=O)Nc1ccc2nc(NS(=O)(=O)c3ccc(C)cc3)sc2c1	MARV entry inh inconclusive
CCC(O)(CC)C(=O)N(Nc1ccc(C)cc1)c1ccc(C)cc1	Pf growth 48h inconclusive, Pf growth 96h inconclusive (no result: LASV entry inh, MARV entry inh)
CCc1nc(N)nc(N)c1-c1ccc(N(C)Cc2ccccc2)c([N+](=O)[O-])c1	LASV entry inh inconclusive, MARV entry inh 0.89µM (no result: Shiga toxin inh, Cycloheximide cs, Pf growth 48h, Pf growth 96h)
COc1ccc(Nc2ncc(C(=O)N3CCC4(CC3)OCCO4)c3ccccc23)cc1	none
CCOc1ccc(NC(=S)Nc2ccc(OCc3ccccc3)cc2)cc1	Cycloheximide cs 11
Cc1cccc(C2Nc3cccc4cccc(c34)N2)c1	Pf growth 48h 4.7µM (no result: LASV entry inh, MARV entry inh)
O=C(c1ccc([N+](=O)[O-])cc1)N1CCc2ccccc21	none (no result: Shiga toxin inh, Cycloheximide cs, Pf growth 48h, Pf growth 96h)
COCCn1c(C)cc(C2=NNC(=Nc3ccccc3)SC2)c1C	LASV entry inh inconclusive, Cycloheximide cs 23, Pf growth 48h inconclusive
Cc1nc2cc(NCc3ccc(Cl)cc3)ccc2n1C	LASV entry inh inconclusive, Shiga toxin inh 71, Cycloheximide cs 30, MARV entry inh inconclusive
CN(C)S(=O)(=O)c1cccc(COC(=O)c2ccc3c(c2)OCO3)c1	none
C/C(=N\NC(=O)c1cccs1)c1cccnc1	none
Cc1oc(-c2ccccc2F)nc1CSCC(=O)NC1CCCC1	Pf growth 96h 1.5µM
COc1cccc(OC)c1C(=O)Nc1ccc2c(c1)OCCO2	none
